Consider 55 compounds from PubChem BioAssay AID493131 (Broad Institute, 2011).

Structures are written as SMILES. Out of some 340,000 compounds screened, about 3,300 (0.97%) were called active. Many of the other results were omitted from the sample, so actives are more common in it than they were. Unmarked numbers belong to inactive results.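 Rule for the calls: active = mean activation above about 17%, with every replicate also reaching it (limit read from the data, passing the limit was not always enough); inconclusive = only one of the two conditions met; inactive = the rest.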

In the assay the target is Protein FosB (Mus musculus) (UniProt P13346). Put plainly: activators of delta FosB homodimer, primary screen, biochemical, fluorescence polarization, TAMRA-CDK5 oligo, single point (AID 493131).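 Note: fluorescence polarization rise as delta FosB binds a TAMRA Cdk5 AP-1 oligo.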 The note with it: purified delta FosB, at 25 µM, stronger effect = higher value, percent of positive-control signal above neutral wells. (In general: Polarisation of emitted light reports the rotation of a fluorescent probe.)
Chain of Protein FosB (Mus musculus) (P13346 whole entry, looked up): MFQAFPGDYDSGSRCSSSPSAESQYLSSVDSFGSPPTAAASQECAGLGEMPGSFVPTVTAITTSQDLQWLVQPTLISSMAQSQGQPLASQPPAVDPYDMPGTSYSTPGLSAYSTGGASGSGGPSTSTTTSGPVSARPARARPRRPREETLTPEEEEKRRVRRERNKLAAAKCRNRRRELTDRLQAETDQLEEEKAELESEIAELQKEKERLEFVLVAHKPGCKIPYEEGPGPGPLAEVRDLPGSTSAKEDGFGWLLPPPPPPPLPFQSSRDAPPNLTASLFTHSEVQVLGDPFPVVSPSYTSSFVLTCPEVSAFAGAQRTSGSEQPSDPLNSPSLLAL
On to `CN(CC(=O)Nc1ccc(Cl)cc1)C(=O)c1ccc(COc2ccccc2)cc1`, for which the activation is -1.5%.
The same measure for `Cc1ccc(C(=O)NNC(=O)c2cc3cc4ccccc4nc3s2)cc1`: 26.4% (active).
`C#CCOCCOCCOCCNc1nc(N2CCN(C(=O)C(Cc3ccc(O)cc3)n3cc(C(N)CC(C)C)nn3)CC2)nc(N2CCN(C(=O)C(Cc3ccc(O)cc3)n3cc(C(N)C(C)CC)nn3)CC2)n1` (stereo not given): the activation was 22.4% (active).
Next, `CCOC(=O)c1ccc(NC(=O)C2CC(=O)Nc3nc4ccccc4n32)cc1` (stereo not given): 7.67%; `CCCCOc1ccc(CON(C(C)=O)C(C)=O)cc1Cl`: -3.14%.
The same measure for `Nc1ccccc1/C=N\N=C/c1ccccc1N`: 1.65%; for `O=C(Nc1ccc(S(=O)(=O)Nc2ccccn2)cc1)c1ccccc1`: -2.22%.
The same measure for `COc1cc(-c2nnn(CC(=O)NCc3ccccc3)n2)cc(OC)c1OC`: -0.135%; for `O=C(Cc1nc2ccccc2[nH]c1=O)c1ccc(Cl)cc1`: 25% (active).
As for `COc1ccc(S(=O)(=O)N2CCCCC2)cc1NC(=O)c1cc([N+](=O)[O-])ccc1N1CCOCC1`, the activation is 5.22%.
The same measure for `COc1ccccc1C(=O)NCC(=O)OCC(=O)Nc1nnc(-c2ccccc2)o1`: 0.87%.
Next, `Cc1cc(C)n(CC(O)COc2ccc(C(C)(C)C)cc2)n1` (stereo not given): -7.22%; `O=C(NC1CCCC1)C(c1ccc(Cl)cc1)N(C(=O)c1csnn1)C1CC1` (stereo not given): -6.23%; `COc1cccc(N2CC(NS(=O)(=O)c3cccs3)CC2=O)c1` (stereo not given): 0.171%.
Next, `O=C(COC(=O)c1ccc(S(=O)(=O)N2CCc3ccccc3C2)cc1)NC(=O)NCc1ccco1`: 61.2% (active); `CCc1cccc(NC(=O)COC(=O)c2cc(=O)c3ccccc3o2)c1`: -5.91%; `COc1cccc(CNC(=O)c2n[nH]c3ccccc23)c1`: -2.62%.
For the compound `COc1ccc(S(=O)(=O)N2CCC(C(=O)NCCC(=O)NCc3cccc(OC)c3)CC2)cc1`, the activation is -3.09%.
Next, `Cc1nnnn1/C(=C\c1ccccc1)C(=O)OCC(=O)N1CC2(C)CC1CC(C)(C)C2` (stereo not given): -16.8%; `CCOC(=O)N1CCN(S(=O)(=O)c2ccc(-n3cnnn3)cc2)CC1`: -6.35%; `CCN1/C(=C\c2ccc3ccccc3[n+]2CC)Sc2cc(C)ccc21`: 54.5% (active).
The same measure for `Cc1cccc(-n2nc3c(c2NC(=O)c2cc4ccccc4o2)CS(=O)(=O)C3)c1`: -22.1%.
Next, `Cc1nnc(NC(=O)c2ccc3nccnc3c2)s1`: 1.3%; `O=C(COc1ccccc1Cl)Nc1ccccc1C(=O)NC1CC1`: -11.8%; `Cc1nnc(NC(=O)Nc2ccc(Cl)c(Cl)c2)s1`: 28.8% (active).
Take `COc1ccc(C)cc1NC(=O)CN(C)S(=O)(=O)c1ccc2c(c1)n(C)c(=O)c(=O)n2C`: the activation is -14%.
Next, `COc1ccc(C2CC(c3cccs3)Nc3nnnn32)cc1` (stereo not given): -5.14%; `COc1cccc(OCc2cc(/C=N/NC(=O)c3nc(Cl)c(Cl)c(N)c3Cl)ccc2OC)c1`: 59.2% (active).
Next, `CSc1ncccc1C(=O)Nc1ccc2c(c1)OCO2`: -5.35%; `O=C(COCc1cc(-c2ccc3c(c2)OCO3)on1)N1CCN(c2cccc(Cl)c2)CC1`: -10.2%; `COc1cc(O)c2c(=O)c3c(O)c(O)ccc3oc2c1OC`: -1.22%.
The same measure for `CN(C)CCN(C(=O)CN1C(=O)c2ccccc2C1=O)c1nc2cc3c(cc2s1)OCCO3`: 38% (active).
With `CC(=O)c1cccc(NC(=O)c2cc(C)nn2-c2ccccc2)c1`, the activation is -9.9%.
The same measure for `CCc1ccc(NC(=O)c2ccc(Cn3cc([N+](=O)[O-])cn3)cc2)cc1`: 4.46%; for `C=CCC(NCc1ccco1)c1ccc(OC)cc1` (stereo not given): -0.535%.
Next, `Cc1ccc(NC(=O)COC(=O)CCc2nc3ccccc3n2-c2ccccc2)c(C)c1`: -3.49%.
For the compound `Fc1ccccc1N=C1Nc2cccc3cccc1c23`, the activation is 3.8%.
The same measure for `O=C(NC1CCCCC1)n1c(=O)oc2cc(S(=O)(=O)N3CCCCC3)ccc21`: 3.88%; for `O=C(N/N=C/c1ccco1)c1csc2c1CCCC2`: 2.38%.
As for `Oc1ccc(C2Nc3cccc4cccc(c34)N2)cc1`, the activation was 58.9% (active).
For `CCOc1ccc(S(=O)(=O)N2CCN(C(=O)c3oc4ccccc4c3C)CC2)cc1`, the activation is -13.9%.
The same measure for `O=C(CN(Cc1ccccc1)C(=O)CCC(=O)Nc1ccccn1)NCCc1ccccc1`: -12.5%; for `Cc1ccc2c(c1)C1CN(C)CCC1N2S(=O)(=O)c1ccc(Oc2ccc([N+](=O)[O-])cc2)cc1` (stereo not given): 60.9% (active).
Next, `O=C(NCc1ccc2c(c1)OCO2)c1cc([N+](=O)[O-])ccc1N1CCOCC1`: 5.71%; `Cc1sc2ncnc(N3CCC(C(=O)Nc4ccc(F)cc4Cl)CC3)c2c1C`: -2.12%.
The same measure for `Cc1ccc(S(=O)(=O)N2CCN(C(=O)COC(=O)c3c(C)cc(C)cc3C)CC2)c(C)c1`: -5.88%; for `CC1(C)CC2CC(C)(CN2c2ncnc3ccc(Br)cc23)C1` (stereo not given): -14.7%.
Regarding `CC1CCCCC1NC(=O)/C(C#N)=C/C=C/c1ccccc1[N+](=O)[O-]` (stereo not given), the activation is -2.37%.
In the case of `Cc1sc2nc(COC(=O)C(NC(=O)c3ccc(Cl)cc3Cl)C(C)C)[nH]c(=O)c2c1C` (stereo not given), the activation is -6.82%.
Take `CCn1c(NC(=O)c2ccccc2)c(-c2cccs2)c(=O)c2ccccc21`: the activation was -4.73%.
Next, `CCN(C(=O)CSc1nc2ccccc2n1CC)C1CCS(=O)(=O)C1` (stereo not given): -12.5%.
Next, `COc1ccc(OC)c(NC(=O)C2CCCN2S(=O)(=O)c2cccc3nsnc23)c1` (stereo not given): -12.4%.
The same measure for `O=C(NNC(=O)c1ccc2ccccc2c1)c1ccc(Cl)cc1`: 4.76%; for `CC1COc2ccccc2N1C(=O)c1cccnc1Cl` (stereo not given): -2.06%; for `CCCCCCCCCCOC(=O)Cn1c(COc2ccc(C)cc2)[n+](C)c2ccccc21`: 38.3% (active).
